The panel holds about 83,000 compounds, 20% with a hit somewhere; the sample as a whole holds those more often.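 96-well plates, one dose, 48 hours. Percent growth reported; active if below 10.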 A number with no mark means an inactive call. The source made the active and inactive calls.
Assays:
Experiment in all cases: NCI-60 one-dose screen, 48 h (100 = growth as untreated, 0 = no growth, -100 = all killed)
Details in all cases: 10 µM unless noted
NCI-H23 lung = system: NCI-H23 lung
NCI-H226 lung = system: NCI-H226 lung
NCI-H322M lung = system: NCI-H322M lung
HOP-62 NSCLC = system: HOP-62 NSCLC
NCI-H460 lung = system: NCI-H460 lung
HOP-92 NSCLC = system: HOP-92 NSCLC
NCI-H522 lung = system: NCI-H522 lung
A549/ATCC NSCLC = system: A549/ATCC NSCLC
786-0 renal = system: 786-0 renal
COLO 205 colon = system: COLO 205 colon

| SMILES | growth (NCI-H23 lung) | growth (NCI-H226 lung) | growth (NCI-H322M lung) | growth (HOP-62 NSCLC) | growth (NCI-H460 lung) | growth (HOP-92 NSCLC) | growth (NCI-H522 lung) | growth (A549/ATCC NSCLC) | growth (786-0 renal) | growth (COLO 205 colon) |
| --- | --- | --- | --- | --- | --- | --- | --- | --- | --- | --- |
| COC(=O)[C@]12CC[C@@H](C)[C@H](C)[C@@H]1C1=CC[C@@H]3[C@@]4(C)C(C=O)=C[C@@](C)(COC(=O)c5ccco5)C4=CC[C@@]3(C)[C@]1(C)CC2 | 8.23% (active) | 19.1% | 39.6% | 7.71% (active) | 2.11% (active) | -15.5% (active) | -6.14% (active) | 8.76% (active) | -8.17% (active) | -55.8% (active) |
| Cc1cc(NCc2cc(Nc3ccnc4cc(Cl)ccc34)ccc2F)nc(N2CCSCC2)n1 | 26.9% | 84.6% | 43.2% | -41.6% (active) | 6.39% (active) | 37.7% | -23.6% (active) | 39% | 15.5% | -38.5% (active) |
| COc1ccc(NC(=O)CSc2nnc(-c3cc(-c4ccccc4)nc4ccccc34)n2-c2ccccc2)cc1 | 92.1% | 89.3% | 94.6% | 101% | 102% | 87.3% | 80.1% | 92.4% | 97.3% | 116% |
| NC1=NCc2nc3ccccc3c(=O)n2C1 | 96.6% | 94.9% | 110% | 98.4% | 111% | 67.5% | 91.6% | 93.9% | 97.6% | 124% |
| CC/C=C\CCC/C=C1/C(=O)C=C[C@@H]1C/C=C\CCCC(=O)O | 80.4% | 90.3% | 107% | 100% | 83.7% | 75.3% | 29.9% | 79.9% | 85.2% | 85.8% |
| Cc1cc(NCc2cc(Nc3ccnc4cc(Cl)ccc34)ccc2F)nc(N2CCCC2)n1 | 32.9% | 65.8% | 30.6% | -13.3% (active) | -51.7% (active) | 41.3% | -40.3% (active) | 8.66% (active) | -83.9% (active) | -78.4% (active) |
| CCN1CCN(c2cc(C)nc(NCc3cc(Nc4ccnc5cc(Cl)ccc45)ccc3F)n2)CC1 | 56% | 83.7% | 90.2% | 52.3% | 61.8% | 62.9% | 106% | 74.6% | 85% | -86.2% (active) |
| CNC(=O)c1cc(Oc2ccc3nc(Nc4ccc(Cl)c(C(F)(F)F)c4)ccc3c2)ccn1 | 72.5% | 56.9% | 89.2% | 85.1% | 55.8% | 59.2% | 22.7% | 48.2% | 85% | 52.6% |
| Cc1cc(/C=C\c2ccc3ccccc3[n+]2C)c(O)c2ncccc12 | -4.98% (active) | -35.5% (active) | 8.71% (active) | 20.3% | 4.5% (active) | 19.4% | 32.1% | 12% | 9.72% (active) | 9.56% (active) |
| Cc1ccc(Cc2cnc(NC(=O)c3ccc4noc(-c5ccccc5)c4c3)s2)cc1 | 94.4% | 88.3% | 88.5% | 64.8% | 84.3% | 103% | 72.7% | 71.7% | 96.2% | 107% |
| O=c1[nH]nc(-c2ccccc2)c2c(-c3ccccc3)onc12 | 50.4% | 55.4% | 59.8% | 34.4% | 17% | -6.41% (active) | -22.5% (active) | 58.5% | 45% | 11.3% |
| Cc1ccc2nc(NC(=O)CSc3nc(-c4ccccc4)c(C#N)c(=O)n3Cc3ccccc3)sc2c1 | 85.9% | 85.2% | 96.4% | 77.8% | 98.3% | 54.9% | 30.5% | 104% | 99.3% | 104% |
| O=[N+]([O-])c1ccc(N2c3ccncc3Sc3ccncc32)cc1 | 102% | 105% | 105% | 104% | 122% | 80.2% | 87.8% | 110% | 107% | 111% |
| CN(C)c1ccc(-c2cc(-c3ccc(Nc4nc(Nc5ccc(Cl)cc5)nc(Nc5ccc(Cl)cc5)n4)cc3)no2)cc1 | 45% | 87.1% | 65.2% | 63.6% | 27.1% | -11.5% (active) | 55.9% | 23.1% | 36.9% | 0.291% (active) |
| N/C(=N\c1nc2ccccc2s1)NC(=O)Nc1cccc(Cl)c1 | 59.4% | 55.3% | 53.3% | 36.8% | 15.1% | 51.6% | 17.1% | 40.4% | 34.8% | 26.2% |
| CC(=O)c1ccc(NCC(=O)Nc2ccccn2)cc1 | 96.4% | 91.3% | 103% | 98.7% | 104% | 103% | 107% | 104% | 102% | 103% |
| COc1ccc(-c2nc(SCCC(C)C)nc(N/N=C\c3cccc(Cl)c3)c2C#N)cc1 | 82.6% | 90% | 55.8% | 49.7% | 15.2% | 62.5% | 71.3% | 59.7% | 43.2% | 81.9% |
| Cc1ccc(C2SCC(=O)N2Cc2ccccc2)cc1 (stereo not given) | 100% | 96% | 95.6% | 104% | 115% | 81.7% | 83.6% | 102% | 89.2% | 109% |
| CC1CC(C(C)(C)C)C(=O)C(C(C)(C)C)C1 (stereo not given) | 109% | 98.8% | 107% | 105% | 108% | 85% | 90.8% | 100% | 100% | 115% |
| O=C(COc1ccc(/C=C2\Oc3ccccc3C2=O)cc1)Nc1nc2ccccc2s1 | 48.5% | 98.4% | 118% | 73.8% | 111% | -90.4% (active) | -79.9% (active) | 68.3% | 49% | 91.5% |
| O=C(NCCc1ccc(O)c(O)c1)C12CC3CC(CC(C3)C1)C2 | 84.9% | 93.7% | 114% | 74.3% | 110% | 65.5% | 9.83% (active) | 105% | 87.9% | 90% |
| Clc1cc(Cl)cc(Nc2ccc3cc(OCCCN4CCOCC4)ccc3n2)c1 | 37.6% | 68.5% | 59.4% | 22% | 17.5% | 27.5% | -21.1% (active) | 35.6% | -36.6% (active) | -51.3% (active) |
| O=Cc1ccc(O)c2ncccc12 | 29.2% | 116% | 97.1% | 44.6% | 30.1% | 43.5% | 51.8% | 100% | 89.3% | 17.8% |
| Cc1ccc(-c2c(-c3ccccc3)c(=O)oc3ccc(C)cc23)cc1 | 96.1% | 89.6% | 97.8% | 101% | 93.8% | 84% | 107% | 91% | 105% | 91.4% |
| Cc1cccc(-c2nc(N(C)c3ccc4ncsc4c3)c3ccccc3n2)n1 | 78.2% | 84% | 100% | 69.7% | 70.7% | 91.8% | 30.4% | 48.5% | 94% | 57.3% |
| CN1CCN(CCCOc2ccc3nc(Nc4ccc(F)c(F)c4)ccc3c2)CC1 | 51.5% | 62.9% | 68% | 22.5% | 7.51% (active) | 5.74% (active) | -50.4% (active) | 16.1% | 2.05% (active) | -72% (active) |
| COc1ccc(C(=O)Nn2c(NCC(=O)N3c4ccccc4Sc4ccccc43)nnc2-c2ccc(O)cc2)cc1 | 94.4% | 101% | 104% | 103% | 110% | 87.9% | 92.2% | 97.5% | 100% | 112% |
| CC1(C)CC[C@]2(C(=O)N3CCOCC3)CC[C@]3(C)C(=CC[C@@H]4[C@@]5(C)CC[C@H](OC(=O)c6cccnc6)C(C)(C)[C@@H]5CC[C@]43C)[C@@H]2C1 | 68.9% | 50.1% | 88.2% | 78.7% | 18.3% | 66.4% | 73.3% | 47.3% | 62.4% | 58.4% |
